From PubChem BioAssay
Shown are actives, neighbours in structure and some others; about 3.4% of the full set was active somewhere.
TEAD-YAP block = TEAD-YAP interaction inhibition, primary screen, TEAD-YAP interaction inhibitor project, luminescence, HEK-TIYL cells | TEAD-Gal4/YAP UAS-luciferase luminescence | 1.4% of 640,000 active | inhibition, % at 9.12 µM; in the data active means inhibition above about 32%;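 further: 0% = median of test compound wells and 100% = reference inhibitor wells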
FBW7 act = FBW7 E3 ligase activators, primary screen, biochemical, AlphaScreen, human | normalized activity (activation), % at 26.1 µM | F-box/WD repeat-containing protein 7 (Homo sapiens), Q969H0 | AlphaScreen FBW7–phospho-cyclin E peptide binding, activator screen | 0.13% of 650,000 active; in the data active means normalized activity above about 1.9%;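 further: purified mutant Fbw7 with reduced substrate affinity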
GPR151 ag = activators of human GPR151, primary screen, cell-based, PathHunter beta-arrestin, luminescence | G-protein coupled receptor 151 (Homo sapiens), Q8TDV0 | PathHunter beta-arrestin GPR151 cells | activation, % at 11.2 µM | 1% of 650,000 active | AID 1508602, 2020; in the data active means activation above about 4.9%;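 further: 0% = median of compound wells and 100% = cells with positive control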
MITF inh = MITF inhibitors, primary screen, biochemical, AlphaScreen, human; Microphthalmia-associated transcription factor (Homo sapiens), O75030; AlphaScreen MITF homodimerization, bead proximity signal; inhibition, % at 2.6 µM; 0.91% of 650,000 active; AID 1259374, 2018; in the data active means inhibition above about 50%;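 further: 0% = vehicle wells with protein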
Target sequence (O75030 whole entry, looked up): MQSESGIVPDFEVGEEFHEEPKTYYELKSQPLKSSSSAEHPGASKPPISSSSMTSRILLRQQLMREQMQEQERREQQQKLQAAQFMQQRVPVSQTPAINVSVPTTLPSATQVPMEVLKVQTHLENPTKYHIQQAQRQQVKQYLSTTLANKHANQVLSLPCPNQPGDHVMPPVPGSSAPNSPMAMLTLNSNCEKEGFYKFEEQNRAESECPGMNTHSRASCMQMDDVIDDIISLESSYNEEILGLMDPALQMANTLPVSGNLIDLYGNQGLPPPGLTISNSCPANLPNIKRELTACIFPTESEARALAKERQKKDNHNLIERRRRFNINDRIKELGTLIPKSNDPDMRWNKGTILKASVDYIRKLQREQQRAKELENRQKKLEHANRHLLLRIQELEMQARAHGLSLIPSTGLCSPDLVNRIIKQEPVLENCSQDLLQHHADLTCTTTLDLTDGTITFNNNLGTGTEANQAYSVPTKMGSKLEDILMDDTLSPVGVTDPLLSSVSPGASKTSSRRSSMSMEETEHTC
* = called active by the depositor.

SMILES | TEAD-YAP block | FBW7 act | GPR151 ag | MITF inh
Cc1ccc2nc(NC(=O)c3cccc4ccccc34)sc2c1 | 37* | 0 | 1 | 14
NC(=O)NCC12CC3CC(CC(C3)C1)C2 | -7 | 0 | 1 | -9
O=C(CN1CCC(c2cccnc2)CC1)Nc1nccs1 | -2 | 0 | 2 | 6
CCCNc1cc(-c2c(C)nn(C)c2C)nc(N)n1 | 40* | 0 | 1 | -7
CCn1c(NN)nc2c1c(=O)[nH]c(=O)n2C | -2 | 0 | 0 | 1
CCC1CCC(C(=O)NC(C(=O)NCCc2ccc(S(N)(=O)=O)cc2)C(C)C)CC1 (stereo not drawn) | 40* | 0 | -1 | -16
O=C1C(=O)N(Cc2cccnc2)C(c2ccc(Cl)cc2)/C1=C(\O)c1ccc(F)cc1 (stereo not drawn) | 2 | 0 | 2 | 0
Cc1nc2ccccc2n1CC1CCN(C(=O)Nc2ccccc2)CC1 | -1 | 0 | 1 | 43
COc1ccc2nc(Cl)c(CN(C(=O)c3cnccn3)C3CCCC3)cc2c1 | 4 | 0 | 1 | -4
O=C(c1cc2nc(-c3cccs3)cc(C(F)(F)F)n2n1)N1CCN(C(=O)c2ccco2)CC1 | -14 | 1 | 2 | 14
CCCCN1CCN(c2ccc(C(F)(F)F)cn2)C1=O | -27 | 0 | 5 | 5
O=c1[nH]c(C2CCNCC2)nc2c1nnn2Cc1ccccc1 | 6 | 0 | 0 | 9
COc1ccccc1N1CCN(c2ncc(C(=O)N3CCCC3)c3ccccc23)CC1 | 6 | 0 | 0 | 3
Cc1ccc(C2=N/C(=C\c3ccccc3OCc3ccccc3)C(=O)O2)cc1 | 41* | 0 | 1 | -3
CSCCCNC(=O)C1CC(=O)c2sc(NC(=O)C3CCC3)nc2C1 (stereo not drawn) | -7 | 0 | 0 | -2
Nc1ccc2oc(-c3cccc4c(Br)cccc34)nc2c1 | 65* | 0 | 4 | 4
O=C1NC(=S)S/C1=C/c1ccc([N+](=O)[O-])o1 | 15 | -1 | 0 | 74*
O=C1OC2(CCCCC2)OC(=O)C1=Cc1ccc([N+](=O)[O-])o1 | 6 | -1 | -1 | 66*
Cc1cccc(-n2c(C)cc(/C=C3/C(=N)N4C=CSC4=NC3=O)c2C)c1C | 46* | 0 | -1 | -1
N[C@@H](Cc1ccccc1)c1nc2ccc(-c3ccncc3)cc2c(=O)[nH]1 | 61* | -1 | 0 | 18
CCc1ccccc1NC(=O)CSC1=C(C#N)C(c2ccc(C)o2)C2=C(CCCC2=O)N1 (stereo not drawn) | 55* | 0 | -1 | -3
O=C(c1cc2ccccn2n1)N1CCN(c2ccc([N+](=O)[O-])cc2)CC1 | 5 | 0 | 0 | -7
CCN1/C(=C/c2ccc3ccccc3[n+]2CC)Sc2ccc(I)cc21 | 68* | 0 | 4 | 18
COc1ccc(-c2cc3nc(C)cc(N)n3n2)cc1 | 74* | 0 | -9 | 5
Cc1ccc(C(=O)CSc2nc(C)cc(C(F)(F)F)c2C#N)cc1 | 1 | 1 | -1 | -34
SMILES | TEAD-YAP block | FBW7 act | GPR151 ag | MITF inh
Cc1cccc(C(=O)/C(C#N)=N/Nc2c(C)n(C)n(-c3ccccc3)c2=O)c1 | 42* | -2 | 0 | 38
Cc1cccc(Nc2nc3nonc3nc2Nc2ccccc2I)c1 | 87* | 0 | 1 | 10
Nc1cccc(-c2cc(N)nc(N)n2)c1 | -18 | 1 | 1 | -1
CN(C)c1ccc(C2(c3ccc(N(C)C)c4ccccc34)C=Cc3c(ccc4ccccc34)O2)cc1 (stereo not drawn) | 3 | 0 | 1 | -8
OCc1cccc(-c2cnn3c(NCc4ccccn4)ccnc23)c1 | 77* | -1 | 0 | 23
O=C(NCCc1ccccc1)c1ccc(OC2CCN(C(=O)Cn3cncn3)CC2)cc1 | 76* | 0 | 0 | 0
c1ccc(Nc2nc(NC3CC3)c3ncn(C4CCCCC4)c3n2)nc1 | 22 | 0 | 1 | 4
CCOc1ccc(C(=O)Nc2ccc3nn(-c4ccc(C)cc4)nc3c2)cc1Br | 4 | 0 | 0 | 11
c1ccc(-n2cnc3c(NC4CC4)nc(Nc4ccccn4)nc32)cc1 | 47* | 0 | 0 | 7
CCOCCCNCC(O)COc1c(Cl)cccc1Cl (stereo not drawn) | 52* | 0 | -1 | 30
Cc1ccc(NS(=O)(=O)c2cc(C(=O)Nc3ccccc3)ccc2Br)cc1 | 39* | 0 | 1 | -6
Cc1nc2[nH]nc(NCc3ccc(C#N)cc3)c2c(C)c1C | 5 | 1 | -1 | 17
CC(=O)Nc1ccc(Nc2nc(Nc3nccc4ccccc34)nc3c2ncn3C(C)C)cc1 | 45* | 0 | 1 | 5
Cc1nc(C)c(C(=O)NC(C)c2cnn(-c3ccccc3C)c2C)s1 (stereo not drawn) | 54* | 0 | 2 | 1
CCC(C)(C)NC(=O)C1CCN(S(=O)(=O)c2ccc(F)cc2)CC1 | 0 | 0 | 0 | 1
CC(=O)Nc1ccc([N+](=O)[O-])cc1C(=O)C(=O)Nc1cccc(C)c1 | -3 | 0 | 0 | 1
COc1ccc(Cl)cc1NC1=C(Cl)C(=O)N(c2ccc(C)cc2)C1=O | 45* | 0 | 1 | -5
O=C1N/C(=C/C=C/c2ccccc2[N+](=O)[O-])C(=O)N1c1ccccc1 | 0 | 1 | -3 | 21
COc1ccc(/C=C/C(=O)Nc2scc(-c3ccc(Br)cc3)c2C(=O)O)cc1 | 62* | 0 | -1 | -4
FC(F)(F)c1ccc(Cn2cnc3c(Nc4ccc(N5CCOCC5)cc4)nc(N4CCOCC4)nc32)cc1 | -1 | 0 | 2 | 10
CCOC(=O)C1=C(C)NC2=C(C(=O)C(C(=O)OC)C(C)C2)C1c1ccc(OC)c(O)c1 (stereo not drawn) | -14 | 0 | 1 | -3
COc1ccc2c(c1)C(=O)NC2CC(=O)NC1(c2ccccc2OC)CCCC1 (stereo not drawn) | 49* | 0 | 1 | 9
COc1ccc(-c2csc(NC(=O)c3ccc(S(=O)(=O)N4CCCCCC4)cc3)n2)c(OC)c1 | 8 | 0 | -1 | -5
Cc1ccc(C2CC(=O)C=C(O)C2)cc1 (stereo not drawn) | -1 | 0 | -1 | -3
CCc1cc(-c2[nH]ncc2-c2ccc3c(c2)OCCO3)c(O)cc1OC | 63* | 0 | 1 | 9
CCOC(=O)C1=C(C)N(c2ccc(Br)cc2)C(=O)/C1=C\c1ccc(C(=O)O)cc1 | -12 | 0 | -1 | -7
O=C(CSc1ncccn1)N1c2ccccc2Sc2ccccc21 | 6 | 0 | -1 | 16
Cc1ccc(S(=O)(=O)n2cnc3cc(C)c(C)cc32)cc1 | -6 | 0 | 0 | 12
COc1ccc(/C=N/n2ncnc2SC)cc1OC | -25 | 0 | -2 | -6
O=C(/C=C/Nc1ccccc1[N+](=O)[O-])c1ccccc1 | 67* | 0 | -5 | 11
